Screens deposited in PubChem by The Scripps Research Institute Molecular Screening Center.
CHO-K1 Ca PAM: M1 PAM counterscreen hit in parental CHO-K1 cells; ATP EC20, Fluo-8 calcium fluorescence; 0% at ATP EC20, 100% at ATP max; activation, % at 3 µM; hit rate 0.02% among 360,000; AID 602247;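 active means activation above the run cutoff, the mean activation of all test compounds plus 3 SD, cut at about 40% in these data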;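 further: peak over basal fluorescence ratio in a 140 s read after ATP addition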
M1 antag: human CHRM1 antagonism. hit rate 1.3% among 360,000. CHO-K1 hM1, Fluo-8 calcium fluorescence, ACh EC80 antagonist. AID 588852. inhibition, % at 3 µM. P11229;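 active means percent inhibition above its own plate's cutoff, namely the mean of that plate's compound wells plus 3 SD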;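 further: peak over basal fluorescence ratio during 140 s after agonist addition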
Target sequence (P11229 whole entry, looked up): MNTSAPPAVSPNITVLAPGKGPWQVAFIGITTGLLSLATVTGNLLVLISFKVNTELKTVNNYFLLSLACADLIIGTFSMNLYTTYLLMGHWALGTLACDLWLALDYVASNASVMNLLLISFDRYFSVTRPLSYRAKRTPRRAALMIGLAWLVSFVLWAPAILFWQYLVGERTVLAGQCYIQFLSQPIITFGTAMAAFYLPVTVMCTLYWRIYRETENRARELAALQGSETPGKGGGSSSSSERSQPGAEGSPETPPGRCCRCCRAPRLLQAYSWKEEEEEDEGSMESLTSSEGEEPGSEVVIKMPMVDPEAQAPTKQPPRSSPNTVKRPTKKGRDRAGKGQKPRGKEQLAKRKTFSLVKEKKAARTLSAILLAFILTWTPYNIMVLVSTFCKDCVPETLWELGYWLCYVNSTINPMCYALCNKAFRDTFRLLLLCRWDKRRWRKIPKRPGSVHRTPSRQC
M1 PAM: potentiates human M1 receptor response to acetylcholine | P11229 | CHO-K1 hM1, Fluo-8 calcium fluorescence, ACh EC20; 0% = ACh EC20, 100% = maximal ACh | activation, % at 3 µM | hit rate 0.088% among 360,000 | AID 588819; in the data active means activation above about 19%, passing the limit was not always enough
M1 ag parental: counter-screen for M1 agonists: effect in parental CHO-K1 cells | hit rate 0.48% among 360,000 | activation, % at 3 µM | AID 602248 | Fluo-8 calcium fluorescence; scaled to maximal ATP response, vehicle zero; in the data active means activation above about 15%;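 further: untransfected CHO-K1 host cells lacking M1 receptor as counterscreen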
M1 ag: agonists of human M1 muscarinic receptor | CHO-K1 hM1, Fluo-8 calcium fluorescence, agonist mode; 0% DMSO, 100% acetylcholine EC100 | activation, % at 3 µM | hit rate 0.33% among 360,000 | AID 588814;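 active means activation above the run's mean compound activation plus 3 SD, cut at about 16% in these data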;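 further: peak over basal fluorescence ratio within a 140 s kinetic read after compound addition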
CHO-K1 Ca antag: counter-screen for M1 antagonists: effect in parental CHO-K1 cells; inhibition, % at 3 µM; hit rate 0.6% among 360,000; AID 602250; ATP-induced calcium, Fluo-8 fluorescence;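 active means inhibition above a per-plate cutoff, the plate's mean sample inhibition plus 3 SD, cut at about 24% in these data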
Numbers stand for hits; n = inactive; x = not tested or not shown. This is a sample that favours compounds with a hit; in the whole collection about 2.3% have one here.

SMILES | CHO-K1 Ca PAM | M1 antag | M1 PAM | M1 ag parental | M1 ag | CHO-K1 Ca antag
COc1ccc(-n2nnnc2C(c2cccc(OC)c2OC)N2CCC(n3c(=O)[nH]c4ccccc43)CC2)cc1 (stereo unspecified) | n | n | n | n | 23 | n
COc1ccc(-[n+]2c(-c3ccccc3)cc(-c3ccc(C)cc3)cc2-c2ccccc2)cc1 | n | 86 | n | n | n | n
COc1ccccc1OCC#CCN1CCOCC1 | n | n | n | n | n | n
O=C1Nc2ccc(Br)cc2C(c2ccc(Cl)cc2)=NC1O (stereo unspecified) | n | n | n | 22.8 | n | n
COc1ccc(CN2CCCC(C(=O)c3ccc(Cl)cc3)C2)c(O)c1 (stereo unspecified) | n | n | n | n | n | n
CN1C(=O)C(O)N=C(c2ccccc2)c2ccccc21 (stereo unspecified) | n | 37.5 | n | n | n | n
CCOC(=O)C1(CCc2ccccc2)CCN(Cc2cccc3c2OCO3)CC1 | n | 33.9 | n | n | n | n
CCCOC(=O)c1ccc(-[n+]2c(-c3ccccc3)cc(-c3ccccc3)cc2-c2ccccc2)cc1 | n | 45 | n | n | n | n
O=S(=O)(NC1CN2CCC1CC2)c1ccc(Cl)cc1 (stereo unspecified) | n | 25.3 | n | n | n | n
COC(=O)C1=C(C(=O)OC)SC2(S1)C(C(=O)OC)=C(C(=O)OC)Sc1c2ssc1=O | n | n | n | n | n | n
O=C1NC(=O)N(c2ccccc2)C(=O)/C1=C/c1ccc(Sc2ccccc2)o1 | n | n | n | n | n | n
CSCCC(c1nnnn1Cc1ccccc1)N1CCC2(CC1)C(=O)NCN2c1ccccc1 (stereo unspecified) | n | n | n | n | n | n
Oc1c(Cl)cccc1Cc1cc(Cl)cc(Cl)c1O | n | 41.1 | n | n | n | n
O=C(CN1CCCCC1)c1ccc(F)cc1 | n | n | n | n | n | n
C[N+]12CCC(CC1)C(=C(c1ccccc1)c1ccccc1)C2 | n | 98 | n | n | n | n
O=c1[nH]c2ccccc2n1C1CCN(C(CCc2ccccc2)c2nnnn2C2CCCC2)CC1 (stereo unspecified) | n | n | n | n | n | n
CCOP(=O)(CCP(=O)(OCC)OCC)OCC.C[CH2][Sn]([Cl])([Cl])[CH2]C | n | n | n | n | n | n
O=C1NC(=S)NC(=O)C1=Cc1cccc2cc3ccccc3cc12 | n | n | n | n | n | n
CC(=O)OC1CCC2(C)C(CCC3C4CC(N5CC5)C(C(C)=O)C4(C)CC(=O)C32)C1 (stereo unspecified) | n | n | n | n | n | n
CCn1ccnc1CN1CCCC(C(=O)c2cc(C)c(OC)c(C)c2)C1 (stereo unspecified) | n | 37.6 | n | n | n | n
CN1CCCC1C(O)(c1ccccc1)c1ccccc1 (stereo unspecified) | n | n | n | n | n | n
O=C(c1ccc(Cl)cc1)C1CCCN(Cc2ccc3nonc3c2)C1 (stereo unspecified) | n | 43 | n | n | n | n
Cc1cc(Br)c(NC(=O)CN2CC=C(c3ccccc3)CC2)c(Br)c1 | n | n | n | n | n | n
Cc1[nH]c2ccccc2c1CCN | n | n | n | n | n | 29
CCOC(=O)[C@]12Cc3c(cc(OC)c(OC)c3OC)[C@H]1N(C1CCCCC1)C(=O)c1ccccc12 | n | x | x | n | x | n
SMILES | CHO-K1 Ca PAM | M1 antag | M1 PAM | M1 ag parental | M1 ag | CHO-K1 Ca antag
CCOC(=O)[C@]12Cc3cc(Cl)ccc3[C@H]1N(C1CCCCC1)C(=O)c1cc(OC)ccc12 | n | x | x | n | x | 33.1
COC(=O)C1=C(c2cc3ccccc3o2)C[C@@H]2CC[C@H]1N2C(=O)NCc1ccc(F)cc1 | n | 66.9 | n | n | n | n
O=C(c1cccs1)C1CN2CCC1CC2 (stereo unspecified) | n | 38 | n | n | n | n
CCN(CC)C(=O)c1ccc(NC(=O)CN2CCc3cc(OC)c(OC)cc3C2)cc1 | n | n | n | n | n | n
COc1ccccc1OCC#CCN1CCCCCC1 | n | 32.9 | n | n | n | n
COC(=O)N1Cc2ccccc2-n2nncc2C1 | n | n | n | n | n | n
CS(=O)(=O)c1ccc(C2=C(CNC(=O)c3ccncc3)[C@H]3CC[C@@H](C2)N3CCOc2ccccc2)cc1 | n | 29.0 | n | n | n | n
O=c1[nH]c2ccccc2n1C1CCN(C(c2cc3ccccc3o2)c2nnnn2Cc2ccccc2)CC1 (stereo unspecified) | n | n | n | n | n | n
O=c1[nH]c2ccccc2n1C1CCN(Cc2ccc(-c3[nH]c4cc5ncnc5cc4nc3-c3ccccc3)cc2)CC1 | n | x | x | n | x | n
C[C@H](CO)N1C[C@H](C)[C@H](CN(C)C(=O)Oc2ccccc2)OCc2cnnn2CCCC1=O | n | n | n | n | n | n
O=C(c1ccc(Cl)cc1)C1CCCN(Cc2cccc3ncccc23)C1 (stereo unspecified) | n | 51 | n | n | n | n
CS(=O)(=O)c1ccc(C2=C(CNC(=O)c3cccs3)[C@H]3CC[C@@H](C2)N3CCOc2ccccc2)cc1 | n | 35 | n | n | n | n
CS(=O)(=O)c1ccc(C2=C(CNC(=O)c3ccncc3)[C@H]3CC[C@@H](C2)N3Cc2ccccc2)cc1 | n | n | n | n | n | n
CS(=O)(=O)c1ccc(C2=C(CNC(=O)c3ccc([N+](=O)[O-])cc3)[C@H]3CC[C@@H](C2)N3CCOc2ccccc2)cc1 | n | n | n | n | n | n
CCOC(=O)c1cccc(-[n+]2c(-c3ccccc3)cc(-c3ccccc3)cc2-c2ccccc2)c1 | n | n | n | n | n | n
CN1/C(=C\C=C2C(=O)NC(=S)NC2=O)C(C)(C)c2ccccc21 | n | 27.2 | n | 53.5 | 63.3 | n
CSc1ccccc1C(=O)C1CCCN(Cc2ccncc2)C1 (stereo unspecified) | n | 55 | n | n | n | n
C[n+]1c(-c2ccccc2)cc(-c2ccc(Cl)cc2)cc1-c1ccccc1 | n | n | n | n | n | n
O=C1NCN(c2ccccc2)C12CCN(C(c1ccccc1)c1nnnn1-c1ccc3c(c1)OCCO3)CC2 (stereo unspecified) | n | n | n | n | 16.7 | n
COc1ccc(C(c2nnnn2-c2ccc3c(c2)OCCO3)N2CCC3(CC2)C(=O)NCN3c2ccccc2)cc1 (stereo unspecified) | n | n | n | n | n | n
c1ccc(CNC2CN3CCC2CC3)cc1 (stereo unspecified) | n | 59 | n | n | n | n
C[n+]1c(-c2ccccc2)cc(CCCCc2cc(-c3ccccc3)[n+](C)c(-c3ccccc3)c2)cc1-c1ccccc1 | n | 54.6 | n | n | n | n
COC(=O)C1=C(C(=O)OC)C2OC1c1cc3ccccc3cc12 | n | n | n | n | n | n
CCOC(=O)c1cnc(SCc2ccc(Cl)c(Cl)c2)nc1N1CC1 | n | n | n | n | n | n
CCCCn1nnnc1C(c1cccc2ccccc12)N1CCC2(CC1)C(=O)NCN2c1ccccc1 (stereo unspecified) | n | n | n | n | n | 30.1
